Screening data: PubChem BioAssay, Pan Lab, Icahn School of Medicine at Mount Sinai
ROC1-CUL1 inh – inhibitors of human ROC1-CUL1 ubiquitin ligase activity. inhibition, % at 10 µM. in vitro K48 di-Ub FRET, acceptor:donor ratio, 45 min. actives 0.6% (n = 140,000). AID 1347404, 2020; in the data active = inhibition above about 25%
* marks the source's active call; other numbers are inactive results. Only a selection was taken, and hits are over-represented in it overall.

SMILES	ROC1-CUL1 inh
COc1ccc(C2C3=C(N=c4s/c(=C/c5ccc(OCc6cccc(C(=O)O)c6)c(OC)c5)c(=O)n42)c2ccccc2CC3)cc1 (stereo unspecified)	42.9*
CCC1(C)Nc2ccccc2-c2nnc(SCC(=O)O)nc2O1 (stereo unspecified)	0.8
COc1ccc(N=C2CCCN2C(=O)Nc2cccc(Cl)c2)cc1	3.7
Cc1cccc(NS(=O)(=O)c2cc(Cl)c(Cl)cc2C)n1	-2.5
O=C(c1cnn(-c2nccc(-c3cc4ccccc4o3)n2)c1C1CC1)N1CCN(CCO)CC1	6.6
C=CCn1c(SCC(=O)Nc2cccc(OC)c2)nc2sc(-c3ccccc3)cc2c1=O	3.2
CCOC(=O)C1C(c2cccc(Oc3ccccc3)c2)NC(=O)N(C)C1(O)C(F)(F)F (stereo unspecified)	9.2
O=c1oc2c(cc(NS(=O)(=O)c3ccc4ccccc4c3)c3ccccc32)s1	12.3
COc1cc(/C=C/c2nc3ccccc3c(=O)n2-c2cccc(C(=O)O)c2)ccc1O	8.1
O=C(O)C1=NN(c2ccccc2)C(=O)/C1=C\c1cccs1	25.8*
CSc1nsc(SCCC(=O)Nc2ccccc2)n1	-4.2
COc1ccc(OC)c2c1C(=O)c1ccccc1-2	-1.2
N#Cc1ccccc1COc1ccc(/C=C2/SC(=Nc3cccc(C(=O)O)c3)NC2=O)cc1	89.3*
CC(=O)c1nn(-c2cccc(Br)c2)c(-c2cccs2)c1C#N	2.9
Oc1ccc2c(c1)c(-c1ccccc1)nn2-c1ccccc1	-2.4
COc1ccc(C(=O)Oc2ccc(C)cc2-n2nc3ccccc3n2)cc1S(=O)(=O)N1CCOCC1	-4.6
COc1ccccc1N1CCN(C(=O)Nc2cc(C)ccc2C)CC1	0.8
COc1ccc(OC)c(NC(=O)c2c(NCc3ccc(OC)c(OC)c3)sc3c2CCC3)c1	2.6
O=C(O)CNS(=O)(=O)c1cccc2ccccc12	6.6
O=C(/C=C/c1ccco1)Nc1cccc(NC(=O)c2ccc(Cl)cc2Cl)c1	0.2
COc1ccc(/C=C2\C(=O)NN(c3ccc(Br)cc3)C2=O)cc1Br	20.0
O=S(=O)(c1ccccc1)c1nc(Cl)ns1	7.5
COC(=O)c1cc(-c2ccc(/C=C3/C(=O)NN(c4ccc(C)cc4)C3=O)o2)ccc1Cl	13.0
Cc1ccc(C(=O)OCC(=O)c2ccc(Br)cc2)cc1C	-0.7
O=C1NC(=S)SC(c2ccccc2)C1c1ccccc1 (stereo unspecified)	-3.4
SMILES	ROC1-CUL1 inh
Cn1cccc1/C=N/Nc1nncc(-c2ccccc2)n1	3.9
COc1cc(/C=C2\C(=O)NN(c3ccccc3)C2=O)cc(Br)c1OCc1ccccc1C	93.6*
O=C1NN(c2ccc(F)cc2)C(=O)/C1=C/c1ccccc1	4.6
COc1cc(Br)cc(/C=N/NC(=O)CSc2nnc(-c3ccc(C)cc3)n2C)c1O	17.3
COc1ccc2c(c1O)SC(=O)C2	106.0*
COC(=O)c1ccc(/C=C2\SC(=S)N(CCCCCC(=O)O)C2=O)cc1	80.7*
COc1ccc(/C=C2/C(=O)NN(c3cccc(C)c3)C2=O)cc1	4.7
O=C1C=CC2(C=C1)OC(=O)c1ccccc1O2	29.5*
COc1ccc(Cl)cc1NC(=O)c1c(NCc2ccc(C)o2)sc2c1CCCCC2	25.7*
C[C@@H]1CN(C2(C(=O)NC3CCC(O)CC3)Cc3ccccc3C2)C[C@H](C)O1 (stereo partly specified)	-1.3
CN=C1CC=CC=C(C(=O)/C=C/c2ccc(C(F)(F)F)cc2)C1=O	-1.0
O=C(O)c1ccccc1SC1C(=O)Oc2ccccc2C1=O (stereo unspecified)	45.8*
CC(=O)N=C1C(=O)c2c(NC(C)=O)cccc2C(=O)C1Br (stereo unspecified)	60.1*
c1coc(CN2CCc3[nH]nc(-c4ccc5c(c4)OCO5)c3C2)c1	0.1
Nc1ccc2cccc(C(=O)O)c2n1	69.9*
O=C(CCCN1C(=O)/C(=C\c2cccc(Br)c2)SC1=S)NNC(=O)c1ccccc1O	0.6
CC(C)c1cc(=O)[nH]c(SCc2ccc(Cl)cc2)n1	7.0
CCOC(=O)c1c(-c2ccccc2Cl)csc1NC(=O)Cc1ccc(OC)c(OC)c1	8.8
Cc1ccc(NC(=O)c2c(NC(=O)C(C)(C)C)sc3c2CCCC3)c(C)c1	-4.6
CN(C(=O)NC1(C(F)(F)F)Oc2ccccc2O1)C1CCCCC1	1.5
COc1ccc(/C=N/NC(=O)c2c(-c3ccccc3Cl)noc2C)cc1CN1CCOCC1	-4.2
FC(F)(F)c1ccc2nnnn2c1	-1.4
CN=C1CC=CC=C(C(=O)/C=C/c2c(Cl)cccc2Cl)C1=O	22.8
COCCCNc1nncc(-c2ccc(OC)cc2OC)n1	3.7
OC1c2ccccc2CSc2sccc21 (stereo unspecified)	49.2*
SMILES	ROC1-CUL1 inh
CC(=O)Oc1ccc(OC(C)=O)c2c1C(=O)C=CC2=O	99.4*
CN(C(=O)CC1(c2ccccc2)CC(=O)N(CCCOc2cccnc2)C1=O)C1CCOCC1 (stereo unspecified)	5.4
CC1(C)CNC(=O)C=C(c2ccccc2)C1	-1.0
O=C(Cc1ccc(Cl)cc1)OC/C=C/c1ccccc1	-1.3
CCN(C(=S)NC(=O)c1ccccc1OC)c1ccccc1	-11.1
CC(=O)N(C1=C(N2CCCCC2)C(=O)c2ccccc2C1=O)c1ccc(F)cc1	-12.6
CCOC(=O)c1c(NC(=O)Cn2nc(C)c([N+](=O)[O-])c2C)sc(C)c1C	4.9
c1ccc2c(c1)c(N1CCOCC1)nn1nnnc21	3.6
O=C(NNC(=O)c1cc2cc(Br)ccc2oc1=O)c1ccncc1	5.4
COC(=O)CCC(=O)N1CCCC(C(=O)c2ccc3ccccc3c2)C1 (stereo unspecified)	-0.4
O=C(c1c(Br)sc2c1CCCC2)N1CCOCC1	-1.1
COC(=O)c1cc(-c2ccccc2)nn1C	-8.7
CCCCC1C(=O)n2nc(C)c(-c3ccc(Cl)cc3)c2N=C1C (stereo unspecified)	0.6
Cc1cc(C(=O)O)ccc1-c1ccc(/C=C2/SC(=O)N(C(C)C)C2=O)o1	63.9*
COc1ccc(-c2ccc(C#N)c(SCC(=O)Nc3ccc4c(c3)OCCO4)n2)cc1	6.9
CCCCN1C(=O)C(=C/C=C/c2ccco2)C(=O)N(CCCC)C1=S	31.2*
O=C1NN(c2ccc(Br)cc2)C(=O)/C1=C\C=C\c1ccco1	3.9
COC(=O)c1sc2ncn(Cc3ccc(C(=O)OC(C)C)cc3)c(=O)c2c1C	0.2
COc1ccc(C(C)N(C)C(=O)CCC2(Cc3ccc(C)cc3)CCC(=O)N2)cc1 (stereo unspecified)	4.4
COc1cc(/C=C2\C(=O)NN(c3ccccc3)C2=O)cc(OC)c1OC	-2.1
CCOC12CC(C)(C)CC(C)(CC3=C1/C(=N/NS(=O)(=O)c1ccccc1)CC(C)(C)C3)C2 (stereo unspecified)	3.0
CCOC(=O)C1=C(N(C(C)=O)c2ccccc2)CCCC1	2.5
CC(=O)CSc1ncnc2scc(-c3ccc(Cl)cc3)c12	-1.9
COc1ccc2c(c1)C=C1C(=CC(=Nc3ccc(Br)cc3)CC1(C)C)O2	54.4*
COc1ccccc1Oc1ccc2c(c1)C(=O)N(c1nc(-c3ccccc3)cs1)C2=O	-0.1
